Data published in the supplement of paper PMC6522484.
± gives the standard deviation of the averaged measurements.

How the values were obtained:
DLD1 [1] = assay: cell viability (CellTiter-Glo) relative to plate median (fraction of plate median); higher = more viable cells; details: 5 µM; treatment time 24 h; reporter: 7TFP
How it was run: (§1)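 Two independent replicates were averaged for each reported value. Library compounds were applied at a final 5 µM for 24 h to colorectal cancer cell lines stably expressing lentiviral TCF/Wnt firefly luciferase reporters. Firefly luciferase or CellTiterGlo luminescence from each well was normalised to the plate median.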

HCT116 = assay: as above; details: 5 µM; treatment time 24 h; reporter: TCF4/Wnt
How it was run: as §1

SW480 [2] = assay: as above; details: 5 µM; treatment time 24 h; reporter: 7TFP
How it was run: as §1

DLD1 [3] = assay: TCF/Wnt firefly luciferase reporter signal relative to plate median (fraction of plate median); higher = higher Wnt reporter signal; details: 5 µM; treatment time 24 h; reporter: 7TFP
How it was run: as §1

SW480 [4] = assay: as above; details: 5 µM; treatment time 24 h; reporter: 7TFP
How it was run: as §1

Row | SMILES | cell viability (DLD1 [1]) | cell viability (HCT116) | cell viability (SW480 [2]) | TCF/Wnt firefly luciferase reporter signal (DLD1 [3]) | TCF/Wnt firefly luciferase reporter signal (SW480 [4])
1 | CC(=O)Oc1ccc(/C=C/c2cc(OC(C)=O)cc(OC(C)=O)c2)cc1 | 1.05 ± 0.042 | 1.02 ± 0.014 | 1.09 ± 0.021 | 1.14 ± 0.26 | 1.17 ± 0.078
2 | C[C@H](N)[C@H](O)c1ccc(O)c(O)c1 | 0.971 ± 0.042 | 1.05 ± 0.057 | 1.09 ± 0.17 | 1.004 ± 0.0085 | 0.9685 ± 0.0078
3 | CNC(C)(C)Cc1ccccc1 | 1.02 | 1.01 ± 0.021 | 1.06 ± 0.014 | 1.09 | 0.932 ± 0.04
4 | COC(=O)[C@H]1O[C@@H]2C[C@H]3O[C@@H](n4cnc5c(N)ncnc54)[C@H](OC)[C@H]3O[C@@]2(O)[C@@H](O)[C@@H]1O [Herbicidin B] | 0.988 ± 0.032 | 1.04 ± 0.081 | 1.05 ± 0.021 | 0.857 ± 0.061 | 0.945 ± 0.051
5 | CCC(C)C(=O)c1c(O)c(C)c2oc3c(C)c(O)c(C(=O)C(C)CC)c(O)c3c2c1O (stereo not given) | 0.997 ± 0.033 | 0.95 ± 0.11 | 0.998 ± 0.045 | 0.9565 ± 0.0035 | 0.9575 ± 0.0092
6 | CC1=NCCc2c1[nH]c1cc(O)ccc21 | 0.971 ± 0.069 | 1.01 ± 0.11 | 1.02 ± 0.014 | 1.02 ± 0.17 | 0.988 ± 0.031
7 | COC1CC(OC2CCC3(C)C(CCC4C3CCC3(C)C(C5=CC(=O)OC5)CCC43O)C2)OC(C)C1OC1OC(COC2OC(CO)C(O)C(O)C2O)C(O)C(O)C1O (stereo not given) | 0.873 ± 0.11 | 0.969 ± 0.0099 | 0.964 ± 0.044 | 1.14 ± 0.042 | 1.03 ± 0.098
8 | O=C(O)CCCc1ccc(N(CCCl)CCCl)cc1 | 1.02 ± 0.035 | 0.958 ± 0.011 | 1.02 ± 0.067 | 0.974 ± 0.037 | 0.966 ± 0.0028
9 | NC(=O)CN1CCCC1=O | 1.02 ± 0.051 | 1.01 ± 0.092 | 0.955 ± 0.024 | 0.925 ± 0.023 | 1.15 ± 0.05
10 | CCNc1nc(Cl)nc(NC(C)C)n1 | 0.981 ± 0.017 | 1.07 ± 0.064 | 0.946 ± 0.023 | 0.965 ± 0.0071 | 0.976 ± 0.0071
11 | N=C(NCCC[C@H](N)C(=O)O)N[N+](=O)[O-] | 0.944 ± 0.14 | 0.966 ± 0.047 | 0.9515 ± 0.0064 | 1.07 ± 0.05 | 0.947 ± 0.09
12 | C=C[C@H]1CN2CC[C@H]1C[C@H]2[C@H](OC(=O)OCC)c1ccnc2ccc(OC)cc12 | 1.01 ± 0.06 | 0.911 ± 0.063 | 0.995 ± 0.035 | 0.956 ± 0.013 | 0.98 ± 0.1
13 | C/C(=C\c1csc(C)n1)[C@@H]1C[C@@H]2O[C@@H]2CCC[C@H](C)[C@H](O)[C@@H](C)C(=O)C(C)(C)[C@@H](O)CC(=O)O1 [Epothilone A] | 1.09 ± 0.021 | 0.464 ± 0.073 | 1.14 ± 0.099 | 0.732 ± 0.076 | 0.8595 ± 0.0078
14 | NCC1(CC(=O)O)CCCCC1 | 1 ± 0.083 | 1.08 ± 0.021 | 0.981 ± 0.013 | 1.07 ± 0.057 | 1.1 ± 0.064
15 | CNC(=O)ON=C(C)SC | 1.01 ± 0.021 | 0.928 ± 0.1 | 0.985 ± 0.035 | 0.98 ± 0.029 | 0.933 ± 0.058
